# Compound activity (PubChem BioAssay)
# The list is not random: actives were taken first. Their share in the collection is about 1.7%.
# HDAC3 inh = HDAC3 deacetylase inhibitors, primary screen, biochemical, fluorescence, cell-free homogeneous. recombinant HDAC3, fluorogenic peptide/trypsin coupled. inhibition, % at 8.3 µM. hit rate 0.15% among 320,000. AID 2718, 2010; in the data active = inhibition above about 26%, passing the limit was not always enough
# LANA-H2B inh = blockers of LANA interaction with H2A/H2B – biochemical, FP readout, HTS, primary screen; hit rate 0.6% among 320,000; inhibition, % (concentration not given with the values); cell-free LANA-H2A/H2B peptide, fluorescence polarization; in the data active = inhibition mostly above about 10%, no sharp cut-off; inactive = mostly below about 6.7%
# m5-HT2A agonist = mouse Htr2a agonists via beta-arrestin recruitment, primary screen, cell-based, luminescence | CHO-K1 mHTR2A beta-arrestin complementation; percent of 30 µM serotonin response | AID 624169, 2012 | 5-hydroxytryptamine receptor 2A (Mus musculus), P35363 | activation, % at 7.6 µM | hit rate 0.66% among 360,000;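 active = activation above a run cutoff, the mean activation of all tested compounds plus 3 SD, cut at about 14% in these data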;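 note: 0% = plate median of compound wells and 100% = 30 µM serotonin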
# Target sequence (P35363 whole entry, looked up): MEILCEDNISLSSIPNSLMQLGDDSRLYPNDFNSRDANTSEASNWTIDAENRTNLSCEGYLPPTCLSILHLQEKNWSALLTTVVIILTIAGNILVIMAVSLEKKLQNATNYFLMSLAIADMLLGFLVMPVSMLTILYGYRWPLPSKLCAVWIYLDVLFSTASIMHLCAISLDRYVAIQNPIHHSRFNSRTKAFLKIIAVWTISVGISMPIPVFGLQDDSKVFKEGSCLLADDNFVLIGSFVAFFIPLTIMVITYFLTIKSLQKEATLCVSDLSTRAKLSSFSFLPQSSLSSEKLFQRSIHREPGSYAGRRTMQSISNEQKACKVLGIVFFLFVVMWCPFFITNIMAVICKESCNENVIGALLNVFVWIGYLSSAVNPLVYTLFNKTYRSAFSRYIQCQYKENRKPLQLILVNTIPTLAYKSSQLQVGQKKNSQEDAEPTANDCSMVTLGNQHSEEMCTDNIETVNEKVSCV
# CTSL1 counter = Fasciola hepatica cathepsin L1 inhibitors, primary screen, counter-screen for PFM18AAP inhibitor project, biochemical, QFRET, fluorogenic peptide substrate | recombinant F. hepatica cathepsin L1, Z-Leu-Arg-MCA fluorescence | inhibition, % at 5.96 µM | hit rate 0.49% among 300,000 | AID 1906, 2009;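 active = inhibition above the mean of all tested compounds plus 3 SD, set per screening campaign, cut at about 17% in these data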;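 note: 0% = plate median of test compound wells and 100% = 1 µM Z-Phe-Ala-diazomethylketone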
# Active calls of the source: *; / = no result given; + = active, no number.
SMILES,HDAC3 inh,LANA-H2B inh,m5-HT2A agonist,CTSL1 counter
CC1CCC(C(=O)NC(C(=O)NCCN2CCC(C)CC2)C(C)C)CC1 (configuration not stated),/,/,0,/
CC(=O)N(Cc1ccc(Cl)cc1)c1cnccn1,0,2,-8,4
Cc1cc(C(=O)Nn2cnc3ccccc3c2=O)ccc1[N+](=O)[O-],-4,0,6,4
C=CC[C@H](CC(=O)N[C@H](CO)Cc1ccccc1)C(=O)N[C@@H](COC(=O)[C@@H](CC=C)CC(=O)OC(C)(C)C)Cc1c[nH]c2ccccc12,32*,19*,1,/
CC(C)(NC(=O)c1ccccc1)c1nc2ccccc2s1,-8,5,11,4
Cc1nn(Cc2ccccc2)c(Cl)c1/C=N/NC(=O)c1cccnc1,7,2,-2,0
Cc1ccc(S(=O)(=O)N2CCCCC2)cc1C(=O)OC1CCCCC1=O (configuration not stated),5,-1,3,5
c1ccc(-c2nc(-c3cccnc3)n[nH]2)cc1,-2,-1,/,-2
Cn1c2ccccc2c(=O)n2c(=O)c3ccccc3cc12,-2,-7,/,107*
O=C(C[C@@H]1C/C=C\C[C@@H](NC(=O)OCC2c3ccccc3-c3ccccc32)C(=O)OCCNC1=O)N[C@@H](CO)Cc1ccccc1,-7,+,3,/
CCCS(=O)(=O)NC(=O)C1(C)CCN(C(=O)c2ccc(C(F)(F)F)cc2)C1 (configuration not stated),/,/,1,/
O=C1N=c2ccccc2=C1c1sc(=S)n(NC(=O)c2cccc(O)c2)c1O,/,/,1,/
S=C(Nc1ccc2nsnc2c1)N1CCCCCC1,11,9,-1,108*
Cn1nc(-c2ccc(Cl)cc2)nc2c(=O)n(C)c(=O)nc1-2,2,1,/,113*
CC(=O)c1cccc(NC(=S)NC(=O)c2ccccc2Cl)c1,-7,7,-2,0
CCCn1c(/N=C/c2c[nH]c3ccccc23)nc2ccccc21,-3,-8,-3,3
COCCN(C(=O)CCC(=O)Nc1ccccn1)C(C(=O)NCCC(C)C)c1ccc(F)cc1 (configuration not stated),6,-2,6,-1
C[n+]1c2n(c3ccccc31)N=C(c1ccc(Cl)cc1)CS2,55*,2,0,0
Cc1ccc(NC(=O)CSc2nnc(-c3ccco3)o2)c(C)c1,4,4,2,2
CCC(=O)NCCc1cc2ccc(C)c(C)c2[nH]c1=O,6,-5,5,0
Oc1ccc(-c2c(C3=CCCCC3)sc3ccccc23)cc1,2,5,-2,0
CCOC(=O)C1=C(C)C/C(=N\NC(=O)c2ccccc2O)CC1,-7,17*,-1,5
C=CCC[C@H](Cc1ccc(F)cc1)C(=O)OC[C@@H](NC(=O)[C@H](CC=C)CC(=O)NCCO)C(C)(C)C,5,-3,4,/
CCCn1nnnc1SCC(=O)NCc1cccs1,3,98*,4,-1
Fc1ccc(COc2ccc(C(=S)N3CCCC3)cc2)cc1,0,22*,-6,0
SMILES,HDAC3 inh,LANA-H2B inh,m5-HT2A agonist,CTSL1 counter
Cc1cccc(NC2=C/C(=N/S(=O)(=O)c3cccs3)c3ccccc3C2=O)c1,5,-2,1,54*
COc1ccc(C(=O)Nc2nnc(S(=O)(=O)Cc3ccc(F)cc3)s2)cc1,3,18*,1,3
COc1cc2c(cc1OC)-c1cc3ccc4c(c3c[n+]1CC2)OCO4,3,-11,2,51*
C=CCn1c(C)csc1=Nc1ccc(C(C)=O)cc1,-7,-1,1,0
O=C(COC(=O)c1cccs1)Nc1cccc(S(=O)(=O)N2CCCCC2)c1,3,2,-3,/
O=C(c1cccc(Br)c1)N1CCN(c2ccc(N3CCOCC3)nn2)CC1,0,-2,9,18*
CN(C)S(=O)(=O)c1ccc(C(=O)NCc2nc3ccccc3s2)cc1,2,15*,14,0
O=C(CNC(=O)C1CCCCC1)OCn1nnc2ccccc2c1=O,9,15*,3,56*
Cc1cc(C)n2nc(CC(=O)NNC(=O)c3ccc(N(C)C)cc3)nc2n1,-5,0,5,36*
COC(=O)C(Nc1ccccc1Cl)(c1cc(C)c(O)c(C)c1)C(F)(F)F (configuration not stated),14,-8,-4,7
CN(C(=O)CSc1nc(-c2cccs2)nc2ccccc12)C1CCS(=O)(=O)C1 (configuration not stated),-13,-2,1,/
O=c1c(=Nc2ccccc2O)c(=O)c2ccccc12,9,-4,0,33*
CCSc1nsc(NC(=O)Nc2ccccc2F)n1,4,-6,-1,2
O=C(c1ccco1)N1CCN(Cc2cccnc2)CC1,9,2,11,-1
CN1CCN(C2=C(Cl)C(=O)N(c3ccc(Cl)c(Cl)c3)C2=O)CC1,6,8,-2,40*
Nc1ccc(CSc2ccccc2)cc1,/,/,-2,/
CCCCc1c(O)nc(SCC(=O)O)[nH]c1=O,3,-1,0,-5
COc1ccc(S(=O)(=O)N(CC(=O)NC2CC2)Cc2ccccc2)cc1,-2,-1,-4,1
CCOc1ccc(/C=N/NC(=O)Cc2csc(Nc3cccc(C(F)(F)F)c3)n2)c(OCC)c1,36*,0,-2,4
COc1ccc(Cl)cc1NC(=O)CN(C)C(=O)c1cc2c(s1)CCCC2,/,/,-14,/
O=C(c1ccc(Cn2c(=S)[nH]c3ccc(Br)cc3c2=O)cc1)N1CCN(C2CCCCC2)CC1,5,10*,-9,0
CC(C)NC(=O)COC(=O)c1cc(F)c(F)cc1Cl,3,0,2,-2
CCCn1c(O)c2ccc(C(=O)N=NC(=O)c3cccnc3)cc2c1O,1,-1,21*,3
COC(=O)c1cc2c(C)c(C)c3ccccn3c-2c1C(=O)OC,3,10,11,6
CSc1ccccc1C(=O)NCc1ccc(F)cc1,5,-2,-5,32*
